# In article PMC12136788:
# Changes are numbered by the printed parent chain. Whole data set: some 24,000 sequences, median “enrichment r” near 0.99, cut for the highest 2% near 3.7. For the sample, the highest values were picked, then their nearest neighbours and some sequences at random.
# T1: UNK ZnF1-3 (human, UniProt Q9C0B0 31-174)
# T1 sequence: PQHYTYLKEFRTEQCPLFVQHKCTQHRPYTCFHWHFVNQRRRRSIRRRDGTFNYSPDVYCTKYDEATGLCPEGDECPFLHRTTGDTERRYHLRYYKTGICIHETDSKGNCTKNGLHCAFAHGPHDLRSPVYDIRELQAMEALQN
# B1: chr1:163117127:163117128:-_ENSG00000143248_ENST00000313961|hu_mus|hu_hu_hu_mus_False|1_18 (ssRNA)
# RNA: GGGAGUUCUACAGUCCGACGAUCUGCUACAAAGGAUGUAACUCAACUCACAGGGCAACUUUUGGAAGCCUGACCAGAUGACUACUUGAUUAGCUCCUUAUAAAAUUCAGAGCGCACAAAGCGAGGCAGAGAAUCCUUUUCCAUCAACAGAGGAUUGAGCAUCA
# B2: chr16:45382771:45382772:-_ENSMUSG00000022661_ENSMUST00000163230|mus_mus|mus_mus_mus_hu_True|18_88 (ssRNA)
# RNA: GGGAGUUCUACAGUCCGACGAUCCUGGGUCAUGUUAUAAGACAAAUGGAUAGGGAGGGCAUGCUUCUCAAAAAAUGUGAGCUAUUGUCUAAGACUAACAAUAUUUAUCUAGCUAUAUAAAAAUAAGAAAUGAAUAAGUUAAGACAACAGAGGAUUGAGCAUCA
# B3: chr18:56819859:56819860:+_ENSG00000166562_ENST00000588875|hu_mus|hu_hu_hu_mus_True|38_38 (ssRNA)
# RNA: GGGAGUUCUACAGUCCGACGAUCAACCUUGAUUACUCUGUGAACUAUCGGAAUGUCUCUUCCUUCAACCUUAAAAACAACUAUUUCACCAGCUCUGAUUGGGUCUUCCCGGAAAUUCGUGAGGAACAGCAGAUCUCCUCUGUGCAACAGAGGAUUGAGCAUCA
# B4: 78791426_78796734_1209_CDS_ENSMUSG00000033088_ENSMUST00000109689|mouse|control|control (ssRNA)
# RNA: GGGAGUUCUACAGUCCGACGAUCACUGCCAGAAUUCUCCUUCCUCUGGCCUGCUGUGUCUCCUCGGGCUGGGGACCUGGUGGCCUUUCGAGCACUGUCAGCUCUCAGUCCCUCCUGAGGCCUCCUUGGGAUCAUCUCUGUGAGCAACAGAGGAUUGAGCAUCA
# B5: chr7:141450121:141450122:+_ENSG00000106028_ENST00000265304|hu_mus|hu_hu_hu_mus_True|28_98 (ssRNA)
# RNA: GGGAGUUCUACAGUCCGACGAUCUCAUCCGUUCUAUUCCUUCUCUUUUGUCUGGUCACUCAGAAAUAUAAUGUUAUCAGCUAUGAUUGUUGUUGCUUGCCGCCUCACAUUAUUUUUAUCCAUGUACUCGCCAUAGUCCACUUUCAACAGAGGAUUGAGCAUCA
# B6: 180848183_180848303_6210_CDS_ENSMUSG00000026494_ENSMUST00000161017|mouse|control|control (ssRNA)
# RNA: GGGAGUUCUACAGUCCGACGAUCAUUGGACCUUUUCUUUUGGUUUUUGAGGCUCCUGCAUCUCCCUCCCACGGAGCUGCUGUUCUCGCUCAUGGAGUCCUGGGCUGAGGAUGCACUGCCGGUGGCCUCGCUGUCUCUCAUCAUCAACAGAGGAUUGAGCAUCA
# B7: chr16:45382771:45382772:-_ENSMUSG00000022661_ENSMUST00000163230|mus_mus|mus_mus_mus_hu_True|18_68 (ssRNA)
# RNA: B2 RNA with U50C, C68G, A69U, A73G
# B8: chr16:45382771:45382772:-_ENSMUSG00000022661_ENSMUST00000163230|mus_mus|mus_mus_mus_hu_True|38_68 (ssRNA)
# RNA: GGGAGUUCUACAGUCCGACGAUCCUGGGUCAUGUUAUAAGACAAAUGGACAGGGAGGGCAUGCUUCUGUAAAGAUGUGAGCUAUUGUCUAAGACUAACAAUAUUGCUCUAGCUAUAAAAAUAAGUUAAAUGAAUAAGUUAAGACAACAGAGGAUUGAGCAUCA
# B9: chr1:151039735:151039736:+_ENSG00000213190_ENST00000368921|hu_mus|FALSE|FALSE (ssRNA)
# RNA: GGGAGUUCUACAGUCCGACGAUCCCCAGGCCUUCCAGCUCCGACAGAUCCAGUUCUGGGAUGGGCAUCCUCCAGAAAAGAAAGGAGCUGUACUGGCUACUUACAGGGUCCCUCAUGAUCCCCUGUUAGCAAUGAAUGACUAGGCAACAGAGGAUUGAGCAUCA
# B10: chr8:35894604:35894605:-_ENSMUSG00000031529_ENSMUST00000033929|mus_hu|FALSE|FALSE (ssRNA)
# RNA: GGGAGUUCUACAGUCCGACGAUCCUAUAGCAAUGCUUUAUAGAAGACAAACAGCUUAUUUCUAGGCUGUCAGGGACUUCUAGAAUAUUGAUGUUGUUAUUAGAAACAAUCCUCUGUAAUCCAGUCCCAGGUUGAAAUCUGAUCCAACAGAGGAUUGAGCAUCA
# B11: chr3:139078181:139078182:-_ENSG00000184432_ENST00000507777|hu_mus|FALSE|FALSE (ssRNA)
# RNA: GGGAGUUCUACAGUCCGACGAUCCUGACUGGGUAAGUAAGUUCGGGCCAGGAAGGCAGCUUCUGGGAGUCUUCCUGUUCUGAUCAAGAGCUCUAGGCAAGCAUCAAGCUUGCCCUGUAAAAAAUAGCUCAUGAAUGCCACGUUCAACAGAGGAUUGAGCAUCA
# B12: chr7:19156472:19156473:-_ENSG00000122691_ENST00000242261|hu_mus|FALSE|FALSE (ssRNA)
# RNA: GGGAGUUCUACAGUCCGACGAUCGCUGCAGCUUGCCAUCUUGGAGUCCAGCUCGUCGCUCUGCAGGACCUGGUACAGGAAGUCGAUGUACCUGGCCGCCAGUUUGAGGGUCUGAAUCUUGCUCAGCUUGUCCGAGGGCAGCGUCAACAGAGGAUUGAGCAUCA
# B13: chr12:39756943:39756944:-_ENSG00000139116_ENST00000544797|hu_mus|hu_hu_hu_mus_False|28_58 (ssRNA)
# RNA: GGGAGUUCUACAGUCCGACGAUCGGUUUGGCUGUUACCCCCAAGGGAAUCCUGCAAGAGUCUUGUCAGCUUAGAGUCUCUAUAGGGGACAUGGGUGGCUCUCUUGCUCUUGUCUCCCAAGGCGCUGAUUACAUUCCCAAGAGCCAACAGAGGAUUGAGCAUCA
# B14: chr8:95500983:95500984:-_ENSG00000164944_ENST00000437199|hu_hu|hu_hu_hu_mus_True|8_88 (ssRNA)
# RNA: GGGAGUUCUACAGUCCGACGAUCAGAACACAUCUAUCGAGUAAAGGGAGCGUACAUACGGCCUCUACCACUGCCUCCACUAACAAACUUUCCUCUCGAGCCUCCACUGCCGCUAUUUGUACUAGCCCCAGGAAGGUCCAGGCCCAACAGAGGAUUGAGCAUCA
# B15: chr17:90989275:90989276:-_ENSMUSG00000024109_ENSMUST00000160844|mus_mus|motif|central (ssRNA)
# RNA: GGGAGUUCUACAGUCCGACGAUCAGAUGUUGUCUUGAAUUGGAAAAAUAGAUGCAUAGAGGUGUAGGCUUGCAAUGUAGCGGAGGCAACAUAGCUCGAUUUGGUCUUGAAGGUGACAGGAUCUGCGAUGAUGUUCCUGAAUCCCAACAGAGGAUUGAGCAUCA
# B16: chrX:103214973:103214974:+_ENSMUSG00000031231_ENSMUST00000033582|mus_hu|FALSE|FALSE (ssRNA)
# RNA: GGGAGUUCUACAGUCCGACGAUCAACAAUACAGAAAGUGGCUCCACUAGCUAAUACAGCAUUACCGUAUUUGUCAUGAAAAUCAGGUGUACGUUUCUGGUGGCUCUGCCUUGCCAUUGUUUGCUGAAUGCUUCGAACUUGGAGCAACAGAGGAUUGAGCAUCA
# B17: chr2:35989780:35989781:-_ENSMUSG00000026889_ENSMUST00000028251|mus_hu|FALSE|FALSE (ssRNA)
# RNA: GGGAGUUCUACAGUCCGACGAUCGCAUUCUCCAGGGGAAGAGUUUUGGUUUCUGCUUCCAUCAAUGUCUAUGAAAUACUCGUGGCCUCGGCGUGGUGCUCUCAGCUCAUGCCCGGAAACCAGGUCCCGACGCCGCGGUCAGACCAACAGAGGAUUGAGCAUCA
# B18: 37444673_37445709_2339_CDS_ENSMUSG00000026113_ENSMUST00000027287|mouse|control|control (ssRNA)
# RNA: GGGAGUUCUACAGUCCGACGAUCGUAGAGCUGCCGCAGGAAGCCACCGUCGUGCAGGCAGUUCCUCAGCUUGAUGAUAAAGCCACAGAUGAGGGCUGUCAGGGUUUGGCAGAAGACGACGUCACGGCGAUACUGCAGGCUGAGCAACAGAGGAUUGAGCAUCA
# B19: chr5:106037793:106037794:+_ENSMUSG00000054720_ENSMUST00000067924|mus_mus|motif|central (ssRNA)
# RNA: GGGAGUUCUACAGUCCGACGAUCUGUUGUCUUGUGUGGAAAAGGAAAAAAAAAUAAUAUAGGAAAGGCAUUAGGACGGCCGGAUUCUUUAUAUUGUAUUUGGUAGAAGCAUGUUUCAGUCAUACUCUGAUGAAAAAUAAGUUACAACAGAGGAUUGAGCAUCA
# B20: chr14:46222469:46222470:-_ENSMUSG00000037697_ENSMUST00000051310|mus_hu|FALSE|FALSE (ssRNA)
# RNA: GGGAGUUCUACAGUCCGACGAUCAUUCUCUGAAACUGAGGUAGGUUCUUUAGCUGGGUUGAGAAAGCUUGGCUUCAUAUGUUCAUAAGGUAAAGGAUUUGAAGUAUUGUACCAGUGGAUCUGGACAGGUGAAAUGUUGCUGUACAACAGAGGAUUGAGCAUCA
# B21: chr21:32491406:32491407:-_ENSG00000156299_ENST00000286827|hu_hu|motif|central (ssRNA)
# RNA: GGGAGUUCUACAGUCCGACGAUCCAUAGUAUUUUAAACCCUUCUUAGGAAGUGGACAUUGUGACAUGGGAAAAGAAAAAGCGGUAAACCUUUUUUUAAAAAAAAAAAAAAAAUUGAAAGUGCUAUAACUUGUUUUUCUUCUUACAACAGAGGAUUGAGCAUCA
# B22: 57185256_57189016_303_CDS_ENSG00000146143_ENST00000607273|human|control|control (ssRNA)
# RNA: GGGAGUUCUACAGUCCGACGAUCUUCAUCUUCUAAGUUUUCUCUGUAGGAAAACUUGAGCUUCCGAAGCUCACUCUCCAACUUACUCUGGUAUUGUUCAGUUCCUUUCACAUAGCUCACUCCAAGAUUUUCAACUGAUUUUAACAACAGAGGAUUGAGCAUCA
# B23: chr5:106037793:106037794:+_ENSMUSG00000054720_ENSMUST00000067924|mus_mus|FALSE|FALSE (ssRNA)
# RNA: B19 RNA with G77U, G78A, G81U, G82A
# B24: chr5:106037793:106037794:+_ENSMUSG00000054720_ENSMUST00000067924|mus_hu|motif|central (ssRNA)
# RNA: GGGAGUUCUACAGUCCGACGAUCCUUUGUGUACAUUUUGUGUGAAAAGGAAAAAAAAAUAGGAAAGGCAUUAAGACGGCCGGAUUAUUUAUACUGUAUUUGGUAGAAGCGUGUUUCAGUCAAACUUUAACGAAAAAUAAGUUACAACAGAGGAUUGAGCAUCA
# B25: chrX:119742084:119742085:+_ENSG00000232119_ENST00000371317|hu_hu|FALSE|FALSE (ssRNA)
# RNA: GGGAGUUCUACAGUCCGACGAUCAAAAGGAUAUUUGUGAAGUAAUCUUAGGGUUGGAUAAAAAGGCCCUUCUCUUUGUCUAAAAAAGAGUAAUUCUCCAUUUACUGUAAGGAUUUCUAUAUGUUCAUGGCAUCGGACUAUUUUCAACAGAGGAUUGAGCAUCA
# B26: chr11:9308113:9308114:-_ENSG00000166471_ENST00000528080|hu_hu|motif|central (ssRNA)
# RNA: GGGAGUUCUACAGUCCGACGAUCAUUAGGCAGAAAUGGUGUUAUUCUCAAAAAUAUAAUGUAGUUAAUGAGAUGUUCUCGGUGACGUUCAACCUGCUGUGACCAUUUUACUGCUUUCUCUGUUAGGUAUUUGUAUACAACUGGCAACAGAGGAUUGAGCAUCA
# Target: T1, UNK ZnF1-3
# Assay: nsRBNS (natural sequence RNA bind-n-seq); RBNS binding buffer (assumed for nsRBNS): 25 mM Tris pH 7.5, 150 mM KCl, 3 mM MgCl2, 0.01% Triton X-100, 500 ug/ml BSA, 20 U/ml SUPERase-In, 4 C; UNK is unkempt and MSI1 is Musashi-1; names of the RNAs are library labels; protein concentration not given here; high values mean tight binding
row,Binder,binding signal
1,B1,1.28 enrichment R
2,B2,4.85 enrichment R
3,B3,0.808 enrichment R
4,B4,0.647 enrichment R
5,B5,0.444 enrichment R
6,B6,0.445 enrichment R
7,B7,5.64 enrichment R
8,B8,9.94 enrichment R
9,B9,1.11 enrichment R
10,B10,0.4 enrichment R
11,B11,0.848 enrichment R
12,B12,0.84 enrichment R
13,B13,0.774 enrichment R
14,B14,1.68 enrichment R
15,B15,1.21 enrichment R
16,B16,1.13 enrichment R
17,B17,0.583 enrichment R
18,B18,1.01 enrichment R
19,B19,5.1 enrichment R
20,B20,1.5 enrichment R
21,B21,1.34 enrichment R
22,B22,0.6 enrichment R
23,B23,4.57 enrichment R
24,B24,3.77 enrichment R
25,B25,0.455 enrichment R
26,B26,1.85 enrichment R
